Test systems include 786-0 renal; MALME-3M melanoma; UACC-257 melanoma; SK-MEL-2 melanoma; EKVX NSCLC; SN12C renal; TK-10 renal; ACHN renal; CAKI-1 renal; A498 renal; RPMI-8226 leukemia; OVCAR-8 ovarian; OVCAR-4 ovarian; SK-OV-3 ovarian; IGROV1 ovarian; OVCAR-3 ovarian; BT-549 breast; MDA-MB-435 melanoma; HCT-116 colon; HCC-2998 colon.
Test in all cases: NCI-60 one-dose screen, 48 h (100 = growth as untreated, 0 = no growth, -100 = all killed)
Conditions in all cases: 10 µM

Each structure is given as a SMILES string. The panel holds about 83,000 compounds, 20% with a hit somewhere; the sample as a whole holds those more often.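 48-hour exposure, single concentration, 96-well plates; percent growth endpoint where 0 means no net growth. Active: below 10.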 Unmarked numbers belong to inactive results. The source made the active and inactive calls.

With `CC(C)N=C([Se])NC(=O)c1ccccc1`, the growth in the assay on 786-0 renal was -93.6% (active); with MALME-3M melanoma, -24.7% (active); with UACC-257 melanoma, -36.2% (active); in the assay on SK-MEL-2 melanoma, -40% (active); in the assay with EKVX NSCLC it was -56.8% (active); with SN12C renal, -59.8% (active). Further, the growth was -71.2% (active) in the assay on TK-10 renal; -51.2% (active) in the assay with ACHN renal; -80.7% (active) with CAKI-1 renal; -29.4% (active) in the assay on A498 renal; 0.145% (active) in the assay with RPMI-8226 leukemia; -65.2% (active) with OVCAR-8 ovarian. Besides, the growth in the assay with OVCAR-4 ovarian was 3.7% (active); in the assay with SK-OV-3 ovarian, -57.2% (active); in the assay with IGROV1 ovarian it was -54.5% (active); in the assay with OVCAR-3 ovarian, -61% (active); in the assay with BT-549 breast, 40.6%; in the assay with MDA-MB-435 melanoma, 22.5%. For the same molecule, the growth in the assay on HCT-116 colon is 1.38% (active); in the assay with HCC-2998 colon it was -35.5% (active).
As to `COc1cc(OC)c(S(=O)(=O)N(CCCl)CCCl)cc1C(=O)/C=C/c1cc(OC)c(OC)c(OC)c1`, the growth in the assay with 786-0 renal is -59.7% (active); in the assay with MALME-3M melanoma it was -15.6% (active); in the assay on UACC-257 melanoma, -60% (active); in the assay on SK-MEL-2 melanoma, -94.5% (active); in the assay on EKVX NSCLC, 12.3%; with SN12C renal it was 8.6% (active). The growth in the assay with TK-10 renal is 3.84% (active); in the assay on ACHN renal, 2.37% (active); with CAKI-1 renal, -5.59% (active); with A498 renal, -0.926% (active); in the assay on RPMI-8226 leukemia, -24.3% (active); in the assay on OVCAR-8 ovarian, 9.85% (active). The growth in the assay with OVCAR-4 ovarian is 23.2%; in the assay with SK-OV-3 ovarian it was 9.62% (active); with IGROV1 ovarian, 0.296% (active); in the assay with OVCAR-3 ovarian it was -3.7% (active); in the assay with BT-549 breast it was -84.7% (active); in the assay on MDA-MB-435 melanoma, -31.5% (active). In addition, the growth with HCT-116 colon is -87.7% (active); in the assay on HCC-2998 colon, -91.1% (active).
Regarding `COP(=O)(CC(F)(F)C(F)(F)F)OC`, the growth with 786-0 renal was -3% (active); with MALME-3M melanoma it was -59.1% (active); in the assay on UACC-257 melanoma, -36.5% (active); with SK-MEL-2 melanoma, 25.2%; in the assay with EKVX NSCLC it was 81.1%; in the assay on SN12C renal, 76.2%. Also, the growth was -40.6% (active) in the assay on TK-10 renal; -97.6% (active) with ACHN renal; 10.3% with CAKI-1 renal; 131% in the assay with A498 renal; 12.3% in the assay on RPMI-8226 leukemia; -75.6% (active) with OVCAR-8 ovarian. Also, the growth with OVCAR-4 ovarian was -13.4% (active); with SK-OV-3 ovarian it was 118%; in the assay with IGROV1 ovarian it was 50.2%; in the assay with OVCAR-3 ovarian, -3.42% (active); with BT-549 breast it was 37.3%; with MDA-MB-435 melanoma, 9.6% (active). The figures for the growth in the assay on HCT-116 colon and in the assay on HCC-2998 colon were -60.6% (active) and 91%, respectively.
In the case of `CC[C@]12C=CCN3CC[C@@]4(c5ccc(OC)cc5N(C)[C@H]4[C@@](O)(C(=O)OC)[C@@H]1OC(=O)CCC[P+](C1CCCCC1)(C1CCCCC1)C1CCCCC1)[C@@H]32`, the growth with 786-0 renal was -16.3% (active); in the assay on MALME-3M melanoma, -96.1% (active); in the assay on UACC-257 melanoma, -80.9% (active); in the assay with SK-MEL-2 melanoma it was -84.9% (active); with EKVX NSCLC it was 15.4%; with SN12C renal, -40.5% (active). Further, the growth is -48.6% (active) with TK-10 renal; 32% in the assay on ACHN renal; -8.49% (active) in the assay with CAKI-1 renal; 21.8% with A498 renal; -43.4% (active) in the assay with RPMI-8226 leukemia; 1.19% (active) with OVCAR-8 ovarian. For the same molecule, the growth was 17.7% with OVCAR-4 ovarian; -7.72% (active) in the assay on SK-OV-3 ovarian; -85.9% (active) in the assay with IGROV1 ovarian; -48.6% (active) in the assay on OVCAR-3 ovarian; -97.4% (active) in the assay on BT-549 breast; -80.1% (active) with MDA-MB-435 melanoma. For the same molecule, the results for the growth with HCT-116 colon and in the assay on HCC-2998 colon were 0.156% (active) and -92.6% (active), respectively.
Turning to `CCOP(=O)(OCC)C(NC(C)=O)C(=O)SCCN` (stereo not given), the growth with 786-0 renal is 103%; in the assay with MALME-3M melanoma it was 105%; with UACC-257 melanoma, 96.2%; with SK-MEL-2 melanoma, 112%; in the assay with EKVX NSCLC it was 100%; in the assay with SN12C renal, 97.9%. The growth in the assay on TK-10 renal is 99.5%; in the assay on ACHN renal, 112%; in the assay with CAKI-1 renal it was 101%; in the assay with A498 renal, 91.7%; with RPMI-8226 leukemia, 109%; in the assay on OVCAR-8 ovarian it was 109%. Further, the growth was 110% in the assay with OVCAR-4 ovarian; 117% in the assay with SK-OV-3 ovarian; 110% with IGROV1 ovarian; 147% with OVCAR-3 ovarian; 111% with BT-549 breast; 111% in the assay with MDA-MB-435 melanoma. The growth with HCT-116 colon was 111%; in the assay on HCC-2998 colon it was 104%.
As for `C=CCN=C([Se])NC(=O)c1ccc2c(c1)OCO2`, the growth is 85.8% with 786-0 renal; 110% with MALME-3M melanoma; 102% in the assay with UACC-257 melanoma; 143% in the assay on SK-MEL-2 melanoma; 73.5% with EKVX NSCLC; 81.5% with SN12C renal. In addition, the growth with TK-10 renal was 120%; in the assay on ACHN renal it was 111%; in the assay with CAKI-1 renal, 118%; with A498 renal it was 82.5%; in the assay on RPMI-8226 leukemia, 105%; with OVCAR-8 ovarian, 61.1%. Also, the growth in the assay on OVCAR-4 ovarian is 108%; in the assay with SK-OV-3 ovarian it was 45.1%; in the assay with IGROV1 ovarian, 75.6%; with OVCAR-3 ovarian, 112%; with BT-549 breast, 104%; with MDA-MB-435 melanoma, 96.6%. Also, the growth was 43.6% in the assay on HCT-116 colon and 92.4% in the assay on HCC-2998 colon.
Regarding `COCCOCCOCCOc1ccc(-n2cc(CCCN(CCNc3ccnc4cc(Cl)ccc34)C(=O)CCC(=O)O[C@@H]3O[C@@H]4OC5(C)CC[C@H]6[C@H](C)CC[C@@H]([C@H]3C)[C@@]46OO5)nn2)cc1`, the growth with 786-0 renal was 47%; with MALME-3M melanoma it was -61.2% (active); with UACC-257 melanoma, 13.1%; in the assay on SK-MEL-2 melanoma, 47.9%; with EKVX NSCLC, 53.5%; with SN12C renal, 52.2%. In addition, the growth was 52.5% with TK-10 renal; 47.1% in the assay with ACHN renal; 39.7% in the assay on CAKI-1 renal; 94.9% in the assay with A498 renal; 26.3% in the assay on RPMI-8226 leukemia; 20.9% in the assay on OVCAR-8 ovarian. The growth in the assay with OVCAR-4 ovarian was 45.7%; with SK-OV-3 ovarian, 76.1%; in the assay on IGROV1 ovarian, 44.8%; in the assay on OVCAR-3 ovarian, 35.3%; with BT-549 breast, 4.88% (active); in the assay on MDA-MB-435 melanoma, 24.8%. Moreover, the growth in the assay on HCT-116 colon was 15.5%; with HCC-2998 colon, 67.2%.
`COc1cc(OC)c(/C=C/C(=O)c2nc3ccccc3n2Cc2ccc(F)cc2)c(OC)c1`: the growth in the assay with 786-0 renal is 85%; in the assay with MALME-3M melanoma it was 105%; in the assay on UACC-257 melanoma, 98.3%; with SK-MEL-2 melanoma, 104%; in the assay with EKVX NSCLC, 73.5%; in the assay with SN12C renal it was 77.3%. The growth with TK-10 renal was 109%; in the assay on ACHN renal, 75.2%; in the assay with CAKI-1 renal, 56.2%; in the assay with A498 renal, 130%; in the assay on RPMI-8226 leukemia, 78.4%; with OVCAR-8 ovarian it was 79.7%. For the same molecule, the growth in the assay with OVCAR-4 ovarian is 56.7%; with SK-OV-3 ovarian, 88.2%; with IGROV1 ovarian, 101%; in the assay on OVCAR-3 ovarian, 98.4%; with BT-549 breast it was 77.8%; with MDA-MB-435 melanoma it was 83.5%. Besides, the growth in the assay on HCT-116 colon was 74.8%; with HCC-2998 colon it was 105%.

These data come from PubChem BioAssay (NCI).
